The text below walks through data of PubChem BioAssay (NCATS).

The structures appear in SMILES notation. “And” between values parts separate entries of the source, which are not always exact repeats. Identical values can stand only once. Records with an inconclusive call do not appear. Values without a mark were called inactive. The source made the active and inactive calls. The call rests on the fitted dose curve; in most records, active means well fitted curve in the direction sought with a large enough effect; inconclusive means small, poorly fitted or top-dose-only effect, or another doubt; inactive means no such curve, though single readings can be large; an effect the other way counts as inactive or inconclusive.

The target in assay [1] is Cellular tumor antigen p53 (Homo sapiens) (UniProt P04637). In words: Primary qHTS for small molecule compounds that upregulate eGFP-tagged delta133p53alpha (in N-terminal) cells. (AID 2060322). Further: nearly all actives have a fitted effect of over 75% in size. Further: potency means the concentration at half of the fitted maximal effect.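 On activation: series mostly up to about 56 µM; 0% = DMSO vehicle and 100% = reference activator.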 Particulars: NCI-H358 eGFP-delta133p53alpha fluorescence, 24 h; activation: stronger effect = higher value. The essentials: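 NCI-H358 cells pre-induced 24 h with 10 ng/ml doxycycline to express N-terminal eGFP-delta133p53alpha, then dosed 24 h at 37C without doxycycline; fixed, Hoechst-stained, GFP intensity by laser scanning cytometry, normalized to DMSO (0%) and 57.5 uM 5-azacytidine (100%).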
Background: In qHTS, concentration-response curves come from the screen itself.

For assay [2], the target named is Retinaldehyde dehydrogenase 3 (Homo sapiens) (UniProt P47895). In words: qHTS for Inhibitors of the Aldehyde Dehydrogenase Family (ALDH1A3) Primary screen (AID 2061315).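 Further: plate controls were DMSO vehicle for no effect and reference inhibitor for full effect.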
Assay [3] has the same target. In words: qHTS for Inhibitors of the Aldehyde Dehydrogenase Family (ALDH1A3) Validation screen (AID 2061312). Further: on the % scale 0 is the no-effect control and ±100 the full control effect; nearly all actives have a fitted effect of over 45% in size.
Assay [4] can be described thus: BET inhibitor-based combinations targeting novel dependencies in MECOM-rearranged (r) AML: OCI-AML3 cell line (AID 2202232). Further: potency means the concentration at half of the fitted maximal effect; nearly all actives have a fitted effect of over 35% in size. Particulars: Potency: OCI-AML3 viability. The essentials: (§1)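 Luminescent ATP readout (CellTiter-Glo) after 48 hr drug exposure gives viability. Curves span 11 concentrations and are normalized to DMSO and empty wells. Activity is reported as area under the curve and its Z-transform within each cell line.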

A short description of assay [5]: BET inhibitor-based combinations targeting novel dependencies in MECOM-rearranged (r) AML: MV-4-11 cell line (AID 2202233). Further: potency means the concentration at half of the fitted maximal effect; nearly all actives have a fitted effect of over 45% in size. The procedure, abridged: (§2)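 Luminescent ATP readout (CellTiter-Glo, 15 min at room temperature) after 48 hr drug exposure gave viability. Dose-response curves, normalized to DMSO and empty-well controls, were summarized as area under the curve and its mean-centred Z-score.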

Assay [6] is described as follows: BET inhibitor-based combinations targeting novel dependencies in MECOM-rearranged (r) AML: UCSD-AML1 cell line (AID 2202235). Further: nearly all actives have a fitted effect of over 40% in size. Further: potency means the concentration at half of the fitted maximal effect. The procedure, abridged: as §2
Assay [7] can be described thus: BET inhibitor-based combinations targeting novel dependencies in MECOM-rearranged (r) AML: AML-191 cell line (AID 2202236; further: nearly all actives have a fitted effect of over 35% in size; further: potency means the concentration at half of the fitted maximal effect). The procedure, abridged: as §1
A short description of assay [8]: BET inhibitor-based combinations targeting novel dependencies in MECOM-rearranged (r) AML: AML-194 cell line (AID 2202237; further: nearly all actives have a fitted effect of over 40% in size; further: potency means the concentration at half of the fitted maximal effect). The procedure, abridged: as §1
A short description of assay [9]: BET inhibitor-based combinations targeting novel dependencies in MECOM-rearranged (r) AML: SET-2 cell line (AID 2202231). Further: nearly all actives have a fitted effect of over 35% in size. Further: potency means the concentration at half of the fitted maximal effect.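 On viability: plate controls were DMSO treated cells for no effect and wells without cells for full effect.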 Particulars: SET-2 AML cells viability, CellTiter-Glo luminescence, 48 h; viability: stronger effect = lower value, concentration not given here. The procedure, abridged:
as §1
In general terms: In ATP-based viability assays light output follows the ATP content of the culture.

A short description of assay [10]: BET inhibitor-based combinations targeting novel dependencies in MECOM-rearranged (r) AML: HNT-34 cell line (AID 2202234). Further: potency means the concentration at half of the fitted maximal effect; nearly all actives have a fitted effect of over 35% in size. The essentials:
as §2

Sequence of Cellular tumor antigen p53 (Homo sapiens) (P04637 whole entry, looked up): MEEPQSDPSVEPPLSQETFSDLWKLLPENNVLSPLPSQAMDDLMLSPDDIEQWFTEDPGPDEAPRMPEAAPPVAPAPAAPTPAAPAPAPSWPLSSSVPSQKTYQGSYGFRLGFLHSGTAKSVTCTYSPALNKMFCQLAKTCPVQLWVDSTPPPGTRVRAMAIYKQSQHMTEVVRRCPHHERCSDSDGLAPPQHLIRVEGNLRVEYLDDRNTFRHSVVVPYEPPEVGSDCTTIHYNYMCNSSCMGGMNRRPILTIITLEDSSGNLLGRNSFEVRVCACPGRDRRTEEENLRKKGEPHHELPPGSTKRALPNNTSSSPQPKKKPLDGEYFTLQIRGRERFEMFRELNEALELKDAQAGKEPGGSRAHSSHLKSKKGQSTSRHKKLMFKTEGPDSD

Turning to `CC[C@]1(O)C[C@@H]2CN(CCc3c([nH]c4ccccc34)[C@@](C(=O)OC)(c3cc4c(cc3OC)N(C)[C@H]3[C@@](O)(C(=O)OC)[C@H](OC(C)=O)[C@]5(CC)C=CCN6CC[C@]43[C@@H]65)C2)C1`, the activation in assay [1] was -35.1%. Further, the Potency entry in assay [2] is “inactive”.
`COc1cccc(OC)c1-c1cc(C(=O)N[C@@H](CC(C)C)C(=O)O)nn1-c1ccnc2cc(Cl)ccc12`: in [1], the activation is 15.8%. For the same compound, the Potency result in assay [2] was “inactive”.
With `Cc1cc(NC(=O)Nc2ccc(F)c(F)c2)n(-c2ccccc2)n1`, the activation in assay [1] was -15.8%. For the same compound, the Potency result in assay [3] and in assay [2] was “inactive” throughout.
Consider `C=C/C=C/[C@@H]1OC[C@H](/C=C/C=C/C)[C@H]1O`, for which, in assay [1], the activation is -11.5%. Besides, the Potency entry in assay [2] is “inactive”.
For `COc1ccccc1NC(=O)Nc1ccc2ccccc2c1` the same measures were -9% and “inactive”.
In the case of `COc1ccc([C@@]2(O)c3c(ccc4c3OC(C)(CCC=C(C)C)C=C4)NC(=O)[C@@H]2OC)cc1` (stereo partly drawn), the activation in assay [1] was -6.87%. The Potency entry in [2] is “inactive”.
On to `CC1=C2C[C@@]3(C)C(CCC[C@@H]3C)C(O)C2OC1=O` (stereo partly drawn), for which the activation in [1] was -15.3%. Besides, the Potency entry in assay [2] is “inactive”.
For the compound `CCOc1cc(C(C)(C)C)ccc1C1=N[C@@](C)(c2ccc(Cl)cc2)[C@@](C)(c2ccc(Cl)cc2)N1C(=O)N1CCN(CC(=O)N2CCOCC2)CC1`, the activation in [1] was 35.5%. Besides, the Potency entry in [2] is “inactive”. For the same compound, the Potency in [4] was 11.5 µM (active); in [5], 1.63 µM (active); in assay [6], 4.09 µM (active); in [7] it was 7.28 µM (active); in assay [8], 9.17 µM (active).
On to `CC(=O)OC1/C(C)=C/C(=O)C(OC(C)=O)C(C)(C)/C=C/C(C)C(=O)C2(OC(C)=O)CC(C)C(OC(=O)c3ccccc3)C12` (stereo not drawn), for which the activation in assay [1] is -10.7%. Besides, the Potency entry in [2] was “inactive”.
For `O=C(O)[C@H](Cc1ccc(Nc2nccc3ccncc23)cc1)NC1=C(Br)C(=O)C12CCCCC2` the same measures were -6.21% and “inactive”.
For the compound `Cc1cc(Nc2nc(N[C@@H](C)c3ccc(F)cc3)c(C#N)cc2F)n[nH]1`, the Potency in assay [1] is 16.9 µM (active); in assay [5], 0.662 µM (active); in [6], 0.525 µM (active); in assay [7], 0.105 µM (active); in assay [8] it was 0.166 µM (active). Besides, the Potency result in [2] is “inactive”.
For the compound `C/C=C/C=C/C(O)=C1\C(=O)[C@]2(C)C3C(C(=O)CC/C=C/C)=C(O)C4(C)C1[C@]1(C)O[C@@]4(O)[C@@]3(C)O[C@@]12O`, the activation in [1] was 1.53%. For the same compound, the Potency result in [2] was “inactive”.
For `CC1CC(O)/C=C/C(O)C(O)CC(=O)Cc2c(Cl)c(O)cc(O)c2C(=O)O1` (stereo not drawn) the same measures were 4.58% and “inactive”.
For the compound `C[C@@H]1C[C@@H]2O[C@H]2/C=C\C=C\C(=O)Cc2c(Cl)c(O)cc(O)c2C(=O)O1`, the Potency in assay [1] was 14.8 µM (active). Moreover, the Potency result in assay [2] was “inactive”.
Regarding `COc1ccc2[nH]c(S(=O)Cc3ncc(C)c(OC)c3C)nc2n1` (stereo not drawn), the activation in assay [1] is 10.7% and 10%. For the same compound, the Potency result in [2], in [6], in assay [7] and in [8] was “inactive” in each case. Moreover, in assay [9], the viability (as a rule, a read-out of living cells in per cent, often relative to untreated cells) was 109%.
As for `C/C=C(/COC(=O)/C(C)=C/C)C(=O)OC/C=C/c1ccc(OC)cc1`, the activation in assay [1] was 0.893%. The Potency entry in assay [2] was “inactive”.
As for `COC(=O)[C@H](c1ccccc1Cl)N1CCC2SC(=O)C=C2C1` (stereo partly drawn), the activation in [1] was 16.3%. In addition, in [2], the Potency result is “inactive”.
For `COc1ccc(-c2nc3ccc(C4=NNC(=O)CC4C)cc3[nH]2)cc1` (stereo not drawn), the activation in [1] is 15.8%. In [2], the Potency result is “inactive”. The Potency is 18.6 µM (active) in assay [4], 8.33 µM (active) in [10] and 11.8 µM (active) in assay [6].
Take `COc1cccc2nc(-c3cccs3)nc(NN3C(=O)C=C(C)C3=O)c12`: the Potency in assay [1] is 19.3 µM (active); in assay [9], 0.417 µM (active); in [4] it was 0.417 µM (active); in assay [5] it was 0.166 µM (active); in assay [10], 0.263 µM (active); in assay [7], 0.148 µM (active). Further, in [8], the Potency is 0.263 µM (active). In addition, in assay [2], the Potency result was “inactive”.
On to `O=C(O)c1cc2cccc([N+](=O)[O-])c2[nH]1`, for which, in assay [1], the activation is 10.3%. Besides, the Potency entry in [2] was “inactive”.
Consider `Clc1ccc(C(Cn2ccnc2)OCc2c(Cl)cccc2Cl)c(Cl)c1` (stereo not drawn), for which the activation in [1] is 27.9% and 17%. Further, the Potency entry in [2] and in [6] was “inactive” throughout. The Potency is 26.3 µM (active) in [9]; 10.5 µM (active) in [4]; 18.6 µM (active) in assay [5]; 26.3 µM (active) in [10]; 18.6 µM (active) in assay [8].
`C[C@H](Nc1ncnc2nc[nH]c12)c1cc2cccc(Cl)c2c(=O)n1-c1ccccc1`: the activation in assay [1] is 7%. Besides, in assay [2], the Potency entry was “inactive”. Moreover, the results for the Potency in assay [9], in assay [4] and in [6] were 18.6 µM (active), 0.934 µM (active) and 1.32 µM (active), respectively.
On to `C[C@@H]1O[C@@H](O[C@H]2[C@H](O[C@H]3[C@H](O[C@H]4CC[C@@]5(C)C(CC[C@]6(C)C5CC=C5[C@@H]7CC(C)(C)CC(=O)[C@]7(C)CC[C@]56C)[C@@]4(C)CO)O[C@H](C(=O)O)[C@@H](O)[C@@H]3O)O[C@H](CO)[C@H](O)[C@@H]2O)[C@H](O)[C@H](O)[C@H]1O` (stereo partly drawn), for which the activation in assay [1] is -17%. For the same compound, the Potency result in assay [2] is “inactive”.
